Assay results from PubChem BioAssay (NCATS).
Results filed as inconclusive are left out. The source made the active and inactive calls. Unless noted, how the calls were made is not given here.

Key:
[1] = qHTS profiling of the MIPE4 collection as inhibitors of Plasmodium falciparum (3D7) proliferation (AID 743344);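 further: scaled between DMSO vehicle wells and 0.29 µM artemisinin as full inhibition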; conditions: P. falciparum 3D7 in erythrocytes, SYBR Green DNA fluorescence, 72 h; at 28.5 µM unless noted
Procedure, shortened: (§1)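 Erythrocytes infected with P. falciparum (0.3% parasitemia, 2.5% hematocrit) incubated with compounds 72 h at 37 C, 5% CO2. Lysis with saponin/Triton buffer containing SYBR Green I, overnight at room temperature in the dark; DNA fluorescence (485/535 nm) normalised to 0.29 uM artemisinin and DMSO.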

[2] = qHTS profiling of the MIPE4 collection as inhibitors of Plasmodium falciparum (DD2) proliferation (AID 743345); conditions: P. falciparum Dd2 in erythrocytes, SYBR Green DNA, 72 h; at 28.5 µM unless noted
Procedure, shortened: as §1

[3] = qHTS profiling of the MIPE4 collection as inhibitors of Plasmodium falciparum (DD2) proliferation (Rep 2) (AID 743346); conditions: P. falciparum Dd2 in erythrocytes, SYBR Green DNA, 72 h; at 28.5 µM unless noted
Procedure, shortened: as §1

[4] = High-throughput drug toxicity screening in the BPDCN cell line Gen2.2 (AID 1224824); conditions: Gen2.2 BPDCN cells; at 45.8 µM (top of the series) unless noted;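 further: cells exposed to compounds for 48 h before reading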
Procedure, shortened: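 Gen2.2 cells, 500 per well in phenol red-free RPMI with 10% FBS, exposed to compounds 48 h at 37 C, 5% CO2; viability by CellTiter-Glo luminescence. Percent activity scaled to DMSO (100%) and 9.2 uM bortezomib final (0%).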

[5] = High-throughput drug toxicity screening in the BPDCN cell line Cal-1 (AID 1224825); conditions: Cal-1 BPDCN cell viability, qHTS; at 45.8 µM (top of the series) unless noted
Procedure, shortened: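 Exponentially growing Cal-1 cells, 500 per well in phenol red-free RPMI with 10% FBS, were exposed to compounds for 48 h at 37 °C, 5% CO2. Viability was read by CellTiter-Glo luminescence and normalised to DMSO (100%) and 9.2 uM bortezomib (0%).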

[6] = qHTS assay for measurement of the activity of small molecule inhibitors on Zika virus induced Caspase-3 activity in human iPSC derived neural progenitor cells (hNPCs) (AID 1224857; active means well fitted curve in the direction sought with a large enough effect; an effect the other way counts as inactive or inconclusive; further: nearly all actives have a fitted effect of over 65% in size; further: potency means the concentration at half of the fitted maximal effect)
Procedure, shortened: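 Cells were plated at 350 per well and grown 16 to 20 hours. Compound pretreatment lasted one hour, after which ZIKV (2 FFU/cell) was added for 6 hours. Percent inhibition was normalized between uninfected and infected controls.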

[7] = qHTS profiling of the MIPE4 collection as inhibitors of Plasmodium falciparum (HB3) proliferation (AID 743347);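 further: plate controls were DMSO vehicle wells for no effect and artemisinin wells for full effect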; conditions: P. falciparum HB3 in erythrocytes, SYBR Green DNA, 72 h; at 28.5 µM unless noted
Procedure, shortened: as §1

[8] = qHTS Assay for Identifying Gametocytocidal Compounds (AID 743244; active means well fitted curve in the direction sought with a large enough effect; an effect the other way counts as inactive or inconclusive;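 further: on the % scale 0 is the no-effect control and ±100 the full control effect; actives lower the fluorescent signal which means gametocytes are killed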); conditions: P. falciparum 3D7 stage III-V gametocytes, alamarBlue, 72 h; max response: stronger effect = lower value
Procedure, shortened: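 3D7 gametocytes, stages III–V, 20,000/well; cpd 72 h, 37 °C/5% CO2; + alamarBlue 24 h; fluor. Ex 525/Em 598.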

[9] = qHTS profiling for inhibitors of Plasmodium falciparum (3D7) proliferation (AID 743322);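 further: infected erythrocytes exposed to compound for 72 h before lysis; 100% = DMSO vehicle wells and 0% = 0.29 µM artemisinin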; conditions: P. falciparum 3D7 proliferation; at 28.7 µM (top of the series) unless noted
Procedure, shortened: as §1

[10] = qHTS profiling for inhibitors of Plasmodium falciparum (DD2) proliferation (AID 743323); conditions: lower = more inhibition; at 28.7 µM (top of the series) unless noted
Procedure, shortened: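 Parasite proliferation measured via DNA-dye fluorescence, as uninfected erythrocytes lack DNA. Cultures at 0.3% parasitemia and 2.5% hematocrit incubated 72 h with compound; signal scaled between vehicle and 0.29 uM artemisinin wells.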

[11] = qHTS profiling for inhibitors of Plasmodium falciparum (HB3) proliferation (AID 743324; active means well fitted curve in the direction sought with a large enough effect; an effect the other way counts as inactive or inconclusive;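 further: 100% = DMSO vehicle wells and 0% = artemisinin-treated control wells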); conditions: Plasmodium falciparum HB3 blood-stage proliferation; at 28.7 µM (top of the series) unless noted
Procedure, shortened: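 P. falciparum HB3 grown in erythrocytes (0.3% parasitemia, 2.5% hematocrit final) with compound for 72 h at 37 C, 5% CO2. Parasite DNA detected by SYBR Green after saponin/triton lysis overnight; normalized to 0.29 uM artemisinin and DMSO.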

[12] = qHTS assay for measurement of the activity of small molecule inhibitors on Zika virus induced Caspase-3 activity in human astrocytoma cells (AID 1224859; active means well fitted curve in the direction sought with a large enough effect; an effect the other way counts as inactive or inconclusive;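 further: plate controls were ZIKV-infected untreated cells for no effect and uninfected cells for full effect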)
Procedure, shortened: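 Percent inhibition of virus-induced caspase-3/7 signal is calculated against uninfected and ZIKV-infected control cells. Cells are SNB-19, infected at 2 FFU/cell for 6 h after 1 h compound exposure.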

Row | Structure (SMILES) | parasite growth, % of DMSO control [1] [%] | parasite growth remaining, % of DMSO control (lower = more inhibition) [2] [%] | parasite growth, % of control (lower = inhibition) [3] [%] | cell viability, % of control (lower = more cytotoxic) [4] [%] | viability (% of control) [5] [%] | Potency [6] | growth, % of control [7] [%] | max response [8] | remaining parasite growth % (stronger effect = lower value) [9] [%] | activity, percent of control [10] [%] | remaining proliferation (% of control), lower = more inhibition [11] [%] | Potency [12]
1 | CC(=O)N1CCN(c2ccc(OCc3nn(C)c(C)c3-c3cccc4c(CCCOc5cc(C)c(Cl)c(C)c5)c(C(=O)O)n(Cc5cccnc5)c34)cc2)CC1 | 5.72 | 15.1 | 13.7 | 7.74 | 2.47 | inactive | – | – | – | – | – | –
2 | COc1ccc(-c2cc3nccn3c(Nc3ncccc3C(N)=O)n2)cc1OC | 4.5 | 9.28 | 5.75 | 47.7 | 26.1 | inactive | 2.93 | – | – | – | – | –
3 | CN(C)CCN(Cc1ccc(Cl)cc1)c1ccccn1 | 38.2 | 50.5 | 28.6 | 86.6 | 37.6 | inactive | – | 18.2% (inactive) | – | – | – | –
4 | CCN1CCC(n2cc(CNc3cc(Cl)c4ncc(C#N)c(Nc5ccc(F)c(Cl)c5)c4c3)nn2)CC1 | 12.9 | – | 12.3 | 35.5 | 36.8 | 18.7 µM (active) | 7.52 | – | – | – | – | –
5 | CC[C@H](CC#N)OC(=O)N[C@@H](C)c1cccc(NC(=O)Nc2ccc(-c3cnco3)c(OC)c2)c1 | 12.8 | – | 17.5 | 74.3 | 18.6 | inactive | 9.12 | – | – | – | – | –
6 | CC(=O)NCCC(=O)N[C@@H](CCC(N)=O)C(=O)N[C@@H](CO)C(=O)N[C@@H](CCC(N)=O)C(=O)N[C@@H](CCC(N)=O)C(=O)N[C@H](C(=O)N[C@@H](Cc1ccccc1)C(=O)N[C@]1(C)CCCCCCC=CCCC[C@@](C)(C(=O)N[C@@H](CCC(N)=O)C(=O)N[C@@H](CC(N)=O)C(N)=O)NC(=O)[C@H](CC(C)C)NC(=O)[C@H](CC(C)C)NC(=O)[C@@H](CCCNC(=N)N)NC(=O)[C@H](Cc2c[nH]c3ccccc23)NC(=O)[C@H](CC(C)C)NC(=O)[C@H](CC(N)=O)NC1=O)[C@H](C)O | 86.3 | 41.2 | 28.5 | 27 | 78.7 | inactive | 30.1 | – | 38.2 | 68.3 | 66.8 | –
7 | Fc1ccc(C(c2ccc(F)cc2)N2CCN(CC=Cc3ccccc3)CC2)cc1 | 6.36 | – | 44.1 | 18.7 | 30.9 | inactive | 5.16 | – | – | – | – | –
8 | O=C1CN2Cc3c(ccc(Cl)c3Cl)N=C2N1 | 82.8 | 91.6 | 85.1 | 198 | 96.9 | inactive | 85.4 | – | 87 | 93.4 | 46.3 | –
9 | COc1cc2c(cc1Cc1cccc(Cl)c1F)c(=O)c(C(=O)O)cn2[C@H](CO)C(C)C | 7.9 | 19 | 16.6 | 19.1 | 11 | inactive | 3.89 | – | – | – | – | –
10 | C#C[C@]1(O)CC[C@H]2[C@H]3CCc4cc(OC)ccc4[C@H]3CC[C@@]21C | 76.5 | 98.2 | 90.2 | 211 | 98 | inactive | – | – | – | – | – | –
11 | O=C(Nc1ccc(OC(F)(F)F)cc1)c1sccc1NCc1ccnc2ccccc12 | 57 | 85.7 | 82.6 | 42.4 | 11.5 | 5.9 µM (active) | 67.5 | 8.87% (inactive) | 71.5 | 75.1 | 58.1 | –
12 | CNC1[C@H](O)C(O[C@@H]2C(O)C(O[C@H]3O[C@H]([C@@H](C)NC)CC[C@H]3N)[C@@H](N)C[C@H]2N)OC[C@]1(C)O (stereo partly specified) | – | – | – | 116 | 101 | 18.7 µM (active) | 99.6 | – | – | – | – | inactive
13 | CC1=C[C@@H]2[C@@H]([C@@H](O)C[C@@]3(C)[C@H]2C[C@@H](C)[C@]3(O)C(=O)CO)[C@@]2(C)Cc3cnn(-c4ccccc4)c3C=C12 | 33.4 | 8.93 | 46.9 | 24.4 | 32.5 | inactive | 11.6 | -28.3% (inactive) | 0.407 | -0.0711 | 0.0764 | –
14 | CC(=O)OCC(=O)[C@@]12OC(C)(C)O[C@H]1C[C@H]1[C@@H]3C[C@H](F)C4=CC(=O)C=C[C@]4(C)[C@@]3(F)[C@@H](O)C[C@@]12C | 51.9 | – | 35.9 | 76.3 | 56.5 | inactive | – | – | – | – | – | –
15 | N#CC(=C1Nc2ccccc2S1)c1ccnc(OCc2ccc(CN3CCOCC3)cc2)n1 | 14.1 | 57.9 | 35.2 | 5.77 | 2.57 | inactive | 10.8 | – | – | – | – | –
16 | CN1[C@H]2CC[C@H]1CC(OC(=O)c1c[nH]c3ccccc13)C2 (stereo partly specified) | 53 | 26.8 | 19.2 | 99 | 111 | inactive | 22 | – | – | – | – | –
17 | CCC(=C(CC)c1ccc(O)cc1)c1ccc(O)cc1 | 57.2 | 96.4 | 84.8 | 111 | 25.3 | – | 90.8 | – | – | – | – | inactive
18 | O=C(O)C1=CC(O)C(O)[C@H](O)C1 (stereo partly specified) | 92.4 | – | 86.5 | 146 | 105 | – | 51.8 | – | – | – | – | inactive
19 | C=C1[C@H](n2cnc3c(=O)[nH]c(N)nc32)C[C@H](O)[C@H]1CO | – | 88 | 34.7 | 147 | 8.7 | – | 42.8 | – | – | – | – | inactive
20 | CC1CCN(c2cc(N3CCN(C)CC3)ccc2NC(=O)c2cc(C#N)c[nH]2)CC1 | – | 80.6 | 36.9 | 107 | 104 | – | 50.4 | – | – | – | – | inactive
21 | Cc1cc(NC(=O)Nc2ccc(N(C)C)cc2)c2cc(F)cc(F)c2n1 | 9.65 | 46 | 10.9 | 149 | 112 | – | 10.1 | – | – | – | – | inactive
22 | O=C(c1ccc(F)c(F)c1Nc1ccc(I)cc1F)N1CC(O)([C@H]2CCCCN2)C1 | 11 | 11.1 | 20.2 | 3.78 | 2.16 | – | 4.74 | – | – | – | – | inactive
